Results taken from the antibiotic and cytotoxicity screens of Wong et al. (2023).
Out of some 39,000 compounds screened, about 1,500 (3.8%) were called active. Many of the other results were omitted from the sample, so actives are more common in it than they were.

What follows are molecules tested on HSkMC (human skeletal muscle cells) (assay: cytotoxicity call (relative viability < 0.9)). Details: 10 µM.
For `C[C@H](CO)N1C[C@H](C)[C@H](CN(C)S(=O)(=O)c2ccccc2)Oc2ccc(NC(=O)CCN3CCOCC3)cc2CC1=O`, the cytotoxicity call was “inactive”. In the case of `COc1ccc2c3c(n(c2c1)C)[C@H](CO)N(C[C@]13CN(C1)C(=O)CN1CCOCC1)C(=O)Nc1ccc(cc1)F`, the cytotoxicity call is reported as “inactive”. `COc1ccccc1C#Cc1ccc2c(c1)O[C@H](CN(C)Cc1cccnc1)[C@H](C)CN([C@H](C)CO)S2(=O)=O` was tested, and the cytotoxicity call was “inactive”. With `Cc1ccc(S(=O)(=O)N(C)C[C@@H]2Oc3ccc(NC(=O)Nc4ccc(C(F)(F)F)cc4)cc3CC(=O)N([C@@H](C)CO)C[C@@H]2C)cc1` the cytotoxicity call was “active”. `Cc1cn(-c2cc(NC(=O)c3ccc(C)c(Nc4nccc(-c5cnccn5)n4)c3)cc(C(F)(F)F)c2)cn1` was tested, and the cytotoxicity call was “active”. With `CN1C(=O)COc2cc(N)ccc21` the cytotoxicity call was “inactive”. `C[C@@H]1CN([C@H](C)CO)C(=O)c2cc(NS(=O)(=O)c3ccc(Cl)cc3)ccc2O[C@@H]1CN(C)Cc1ccc(-c2ccccc2)cc1` was tested, and the cytotoxicity call was “active”. For `CC(C)NC(=O)N(C)C[C@@H]1OCCCC[C@@H](C)Oc2ccc(NC(=O)Nc3ccc(C(F)(F)F)cc3)cc2C(=O)N([C@@H](C)CO)C[C@@H]1C`, the cytotoxicity call was “inactive”. `C[C@@H]1CN([C@H](C)CO)C(=O)Cc2cc(NC(=O)CCCCCC(=O)Nc3ccccc3N)ccc2O[C@@H]1CN(C)Cc1ccc(C(F)(F)F)cc1` was tested, and the cytotoxicity call was “active”. In the case of `COc1ccc(S(=O)(=O)Nc2ccc3c(c2)C(=O)N([C@@H](C)CO)C[C@H](C)[C@H](CN(C)C(=O)Nc2cccc4ccccc24)OCCCC[C@H](C)O3)cc1`, the cytotoxicity call is reported as “inactive”. With `COc1ccc(NC(=O)Nc2ccc3c(c2)CC(=O)N([C@H](C)CO)C[C@H](C)[C@H](CN(C)Cc2ccc(Oc4ccccc4)cc2)O3)cc1` the cytotoxicity call was “inactive”. With `COc1ccc(CN(C)C[C@H]2Oc3ccc(NC(=O)Nc4cccc5ccccc45)cc3CC(=O)N([C@@H](C)CO)C[C@@H]2C)cc1` the cytotoxicity call was “inactive”. In the case of `Cc1noc(C)c1NC(=O)N(C)C[C@H]1OCCCC[C@@H](C)Oc2ccc(NC(=O)C3CCCCC3)cc2C(=O)N([C@H](C)CO)C[C@@H]1C`, the cytotoxicity call is reported as “inactive”. `COc1ccc(C#Cc2ccc3c(c2)[C@@]2(C(=O)N3C(=O)N[C@@H](C)c3ccccc3)[C@H](c3ccc(OCCO)cc3)N3[C@H](c4ccccc4)[C@H](c4ccccc4)OC(=O)[C@H]3[C@@H]2C(=O)O)cc1` was tested, and the cytotoxicity call was “active”. For `Cc1noc(C)c1NC(=O)N(C)C[C@@H]1OCCCC[C@H](C)Oc2ccc(NC(=O)NC3CCCCC3)cc2C(=O)N([C@@H](C)CO)C[C@H]1C`, the cytotoxicity call was “inactive”. With `C[C@@H]1CN([C@@H](C)CO)C(=O)Cc2cc(NC(=O)Cc3cn(C)c4ccccc34)ccc2O[C@H]1CN(C)C(=O)Nc1cccc2ccccc12` the cytotoxicity call was “inactive”. For `C[C@@H]1CN([C@@H](C)CO)C(=O)c2cc(NC(=O)Nc3ccccc3)ccc2O[C@H]1CN(C)Cc1ccc(-c2ccccc2)cc1`, the cytotoxicity call was “inactive”. `COc1ccc(NC(=O)N(C)C[C@@H]2Oc3ccc(NC(=O)Cn4cnnn4)cc3CC(=O)N([C@H](C)CO)C[C@H]2C)cc1` was tested, and the cytotoxicity call was “inactive”. In the case of `CN(C)CC(=O)N[C@H]1C=C[C@H](CC(=O)NCCN2CCCCC2)O[C@H]1CO`, the cytotoxicity call is reported as “inactive”. For `C[C@H](CO)N1C[C@H](C)[C@H](CN(C)Cc2ccc(Cl)c(Cl)c2)Oc2ccc(NC(=O)Nc3ccc(C(F)(F)F)cc3)cc2C1=O`, the cytotoxicity call was “active”. In the case of `C[C@@H]1CN([C@H](C)CO)C(=O)c2cc(NC(=O)Nc3ccccc3)ccc2O[C@@H](C)CCCCO[C@H]1CN(C)Cc1ccc(C(F)(F)F)cc1`, the cytotoxicity call is reported as “active”. In the case of `COCC(=O)N(C)C[C@H]1Oc2cc(C#C[C@H](C)O)ccc2S(=O)(=O)N([C@@H](C)CO)C[C@@H]1C`, the cytotoxicity call is reported as “inactive”. For `C[C@H]1CN([C@@H](C)CO)C(=O)c2cc(NC(=O)Cn3cnnn3)ccc2O[C@H]1CN(C)C(=O)Nc1ccc(C(F)(F)F)cc1`, the cytotoxicity call was “inactive”. In the case of `COc1nc(=NC(=O)NS(=O)(=O)Nc2cccc3cccnc23)nc(OC)[nH]1`, the cytotoxicity call is reported as “active”. For `Cc1ccc(S(=O)(=O)N(C)C[C@@H]2Oc3ccc(NC(=O)CCCN(C)C)cc3C(=O)N([C@@H](C)CO)C[C@@H]2C)cc1`, the cytotoxicity call was “inactive”. With `C[C@H]1CN([C@@H](C)CO)C(=O)c2cccc(NC(=O)Nc3ccc(C(F)(F)F)cc3)c2O[C@H]1CN(C)Cc1ccc(Oc2ccccc2)cc1` the cytotoxicity call was “active”. For `COc1ccc(-c2cnc3c(c2)C(=O)N([C@H](C)CO)C[C@@H](C)[C@H](CN(C)C(=O)Cc2cccnc2)O3)cc1`, the cytotoxicity call was “inactive”. For `C[C@@H]1CN([C@H](C)CO)C(=O)Cc2cc(NC(=O)CCCCCC(=O)Nc3ccccc3N)ccc2O[C@H]1CN(C)Cc1ccc(-c2ccccc2)cc1`, the cytotoxicity call was “inactive”. In the case of `Cc1noc(C)c1NC(=O)N(C)C[C@@H]1OCCCC[C@@H](C)Oc2ccc(NC(=O)CCCCCC(=O)Nc3ccccc3N)cc2C(=O)N([C@H](C)CO)C[C@@H]1C`, the cytotoxicity call is reported as “inactive”. With `Cc1noc(C)c1NC(=O)Nc1cccc2c1O[C@@H](CN(C)C(=O)NC(C)C)[C@@H](C)CN([C@H](C)CO)C2=O` the cytotoxicity call was “inactive”. For `c1cncc(-c2nc3ccc4ccccc4c3c3c2CCCC3)c1`, the cytotoxicity call was “inactive”. `COc1ccc2[nH]c(=O)[nH]c(=O)c2c1` was tested, and the cytotoxicity call was “inactive”. `O=C(C[C@H]1CC[C@H]2NC[C@@H](O)COC[C@@H]2O1)NCCN1CCCCC1` was tested, and the cytotoxicity call was “inactive”. For `O=C(C[C@H]1CC[C@H]2[C@@H](COC[C@@H](O)CN2S(=O)(=O)c2cccc(Cl)c2)O1)NCCCN1CCOCC1`, the cytotoxicity call was “inactive”. `C[C@@H]1CN([C@@H](C)CO)C(=O)Cc2cc(NC(=O)CCCCCC(=O)Nc3ccccc3N)ccc2O[C@H]1CN(C)Cc1ccc(-c2ccccc2)cc1` was tested, and the cytotoxicity call was “inactive”. In the case of `O=C([O-])c1ccccc1-c1c2cc(I)c(=O)c(I)c-2oc2c(I)c([O-])c(I)cc12.[Na+].[Na+]`, the cytotoxicity call is reported as “inactive”. `C[C@@H]1CCCCO[C@@H](CN(C)Cc2ccccc2)[C@@H](C)CN([C@@H](C)CO)C(=O)c2cc(NC(=O)CCC(F)(F)F)ccc2O1` was tested, and the cytotoxicity call was “inactive”. In the case of `CN1C(=O)c2cc(NC(=O)c3cnccn3)ccc2OC[C@@H]2O[C@H](CC(=O)N[C@H]3CCN(Cc4ccccc4)C3)CC[C@@H]21`, the cytotoxicity call is reported as “inactive”. For `COc1cccc(S(=O)(=O)N(C)C[C@@H]2Oc3ncc(C#CC(C)C)cc3C(=O)N([C@@H](C)CO)C[C@@H]2C)c1`, the cytotoxicity call was “inactive”. In the case of `C[C@H](CO)N1C[C@H](C)[C@H](CN(C)Cc2ccc(Cl)c(Cl)c2)Oc2ccc(NC(=O)Nc3ccc(C(F)(F)F)cc3)cc2CC1=O`, the cytotoxicity call is reported as “active”. In the case of `COc1cccc(C#Cc2ccc3c(c2)O[C@@H](CN(C)C(=O)c2ccccn2)[C@H](C)CN([C@@H](C)CO)S3(=O)=O)c1`, the cytotoxicity call is reported as “inactive”. For `CC1(C)[C@H]2CC[C@@]1(C)c1nn(-c3ccccc3)c(C(F)(F)F)c12`, the cytotoxicity call was “inactive”. `C[C@@H]1CN([C@@H](C)CO)S(=O)(=O)c2ccc(-c3ccc(C(=O)N(C)C)cc3)cc2O[C@H]1CN(C)C(=O)Cc1ccccn1` was tested, and the cytotoxicity call was “inactive”.
